TEAD-YAP inh = TEAD-YAP interaction inhibition, primary screen, TEAD-YAP interaction inhibitor project, luminescence, HEK-TIYL cells. 640,000 compounds, 1.4% hits. inhibition, % at 9.12 µM. TEAD-Gal4/YAP UAS-luciferase luminescence; in the data active means inhibition above about 32%;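 further: 0% = median of test compound wells and 100% = reference inhibitor wells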
MITF inh = MITF inhibitors, primary screen, biochemical, AlphaScreen, human; AlphaScreen MITF homodimerization, bead proximity signal; inhibition, % at 2.6 µM; 650,000 compounds, 0.91% hits; in the data active means inhibition above about 50%;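 further: 0% = vehicle wells with protein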
Target sequence (O75030 whole entry, looked up): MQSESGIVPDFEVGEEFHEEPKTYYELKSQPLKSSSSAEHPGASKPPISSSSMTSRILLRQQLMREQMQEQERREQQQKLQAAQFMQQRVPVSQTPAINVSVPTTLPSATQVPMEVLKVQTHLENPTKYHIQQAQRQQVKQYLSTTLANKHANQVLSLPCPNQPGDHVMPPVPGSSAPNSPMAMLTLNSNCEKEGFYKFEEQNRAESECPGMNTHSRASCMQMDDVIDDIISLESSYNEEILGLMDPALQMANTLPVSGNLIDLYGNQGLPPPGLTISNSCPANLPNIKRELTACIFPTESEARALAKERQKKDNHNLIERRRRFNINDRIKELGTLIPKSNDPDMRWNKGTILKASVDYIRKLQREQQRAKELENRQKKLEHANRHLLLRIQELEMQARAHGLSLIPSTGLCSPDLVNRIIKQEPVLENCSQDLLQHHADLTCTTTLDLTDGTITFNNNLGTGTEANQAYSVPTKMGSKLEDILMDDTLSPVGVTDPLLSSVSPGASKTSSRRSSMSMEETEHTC
FBW7 act = FBW7 E3 ligase activators, primary screen, biochemical, AlphaScreen, human | F-box/WD repeat-containing protein 7 (Homo sapiens), Q969H0 | AlphaScreen FBW7–phospho-cyclin E peptide binding, activator screen | normalized activity (activation), % at 26.1 µM | 650,000 compounds, 0.13% hits | AID 1259310, 2017; in the data active means normalized activity above about 1.9%;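 further: purified mutant Fbw7 with reduced substrate affinity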
GPR151 ag = activators of human GPR151, primary screen, cell-based, PathHunter beta-arrestin, luminescence; G-protein coupled receptor 151 (Homo sapiens), Q8TDV0; PathHunter beta-arrestin GPR151 cells; activation, % at 11.2 µM; 650,000 compounds, 1% hits; in the data active means activation above about 4.9%;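 further: 0% = median of compound wells and 100% = cells with positive control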
* = called active by the depositor. In the library only some 3.5% were active in any assay of this set; here they are far more common.

SMILES | TEAD-YAP inh | MITF inh | FBW7 act | GPR151 ag
Cn1c(SCC(=O)NC2CCCCC2)nnc1-c1ccccc1Cl | -2 | -23 | 0 | -1
CCOc1ccc(CN2CCC(C(=O)NCC3CCCO3)CC2)cc1 (stereo not given) | -3 | 36 | 0 | 0
COc1cccc(-c2nc3nc(C)c(CCC(=O)O)c(C)n3n2)c1 | 48* | 1 | 0 | 0
Cc1cc(C)cc(-n2c(O)cnc2Nc2nc(C)cc(C)n2)c1 | -2 | -20 | 0 | 1
Cn1c(Cc2cccc3ccccc23)nnc1SCC(=O)NCC1CCCO1 (stereo not given) | 5 | 6 | 0 | 0
NS(=O)(=O)c1ccc(CCNC(=O)c2ccc(C#CC3(O)CCCCC3)cc2)cc1 | 45* | 16 | 0 | -1
O=C1c2ccccc2C(=O)c2cc(S(=O)(=O)O)c(O)cc21 | 0 | 64* | -1 | -1
O=C(c1cc([N+](=O)[O-])ccc1Cl)N1CCN(c2cccc(Cl)c2)CC1 | 32* | -12 | 0 | -1
CCOC(=O)Cc1csc(/N=C/c2nc(-c3cccc(OC)c3)oc2O)n1 | 6 | -4 | 0 | -1
CCC(Sc1nnc2c3ccccc3n(C)c2n1)C(=O)Nc1ccc(S(N)(=O)=O)cc1 (stereo not given) | -5 | -3 | 0 | 1
COc1ccc(/C(C)=N\NC(=O)Cc2cc(=O)[nH][nH]2)cc1OC | -6 | 2 | 0 | 0
O=C(Cc1ccccc1)NC(c1ccccc1Cl)c1ccc2cccnc2c1O (stereo not given) | 84* | 16 | -2 | 1
CCOC(=O)C1CCN(c2nc(-c3ccc(Br)cc3)nc3ccccc23)CC1 | 7 | 0 | 0 | 1
CC(C)(C)CN1CCNC(=O)C1CC(=O)NCCc1cccc2ccccc12 (stereo not given) | 4 | 6 | 0 | 2
COC(=O)CN(c1ccc(C)cc1)S(=O)(=O)c1c(C)[nH]c(=O)[nH]c1=O | 2 | 6 | 0 | 2
Cc1cc(Cl)ccc1OCC(=O)Nc1ccc(S(N)(=O)=O)cc1 | 7 | 4 | 0 | 0
N#CC(C#N)C(C#N)(C#N)C1CCC/C(=C\c2ccco2)C1=O (stereo not given) | -2 | 81* | -1 | 2
COc1cc(C)ccc1S(=O)(=O)Oc1cccc2ccc(C)nc12 | 37* | 11 | 0 | 1
COc1ccc(C2C(C#N)=C(N)Oc3c2sc2ccccc32)cc1OC (stereo not given) | 56* | 8 | 0 | 2
O=C1/C(=C\c2cccs2)CC2CC1C/C(=C/c1cccs1)C2=O | 2 | 24 | 0 | -2
Cc1ccc(S(=O)(=O)NCc2ccncc2)cc1C | 41* | 4 | 0 | 2
CCOC(=O)C1CCCN(C(=O)CCS(=O)(=O)Cc2ccccc2)C1 (stereo not given) | 7 | 2 | 0 | 0
COc1cc(NC(=O)c2ccc(Cl)cc2[N+](=O)[O-])cc(OC)c1 | 3 | -1 | 0 | -1
CCOc1c(Br)cc(C(=O)NN)cc1OC | 52* | -1 | 0 | 1
COc1ccc(-c2nnc(Sc3ccc([N+](=O)[O-])cn3)n2-c2ccccc2)cc1OC | 55* | 15 | 0 | -2
SMILES | TEAD-YAP inh | MITF inh | FBW7 act | GPR151 ag
N#C/C(=C/c1ccccc1[N+](=O)[O-])C(=O)Nc1ccc(Cl)cc1 | -9 | -12 | 0 | -1
CCc1cc(C(=O)Cc2ccc(OC)cc2)c(O)cc1O | 1 | -6 | 0 | 1
Cc1ccnc(NC(c2ccccc2C)c2ccc3cccnc3c2O)c1 (stereo not given) | 90* | 17 | 0 | 0
COC(=O)c1cc(Br)ccc1NC(=O)COc1ccc([N+](=O)[O-])cc1 | 9 | -1 | 0 | 0
COc1ccc(NC(=S)c2ccccn2)cc1 | 60* | 2 | 0 | -11
COc1cc2ccccc2cc1C(=O)OCC(=O)NC(C)(C)C | -2 | 0 | 0 | 3
Oc1ccc(CCNc2nc(NCc3cccnc3)nc3c2ncn3-c2ccsc2)cc1 | 1 | -252 | 0 | 0
OC1CCN(Cc2ccc3c(c2)CN(Cc2ccc4c(c2)CCO4)CCO3)CC1 | -2 | 8 | 0 | 0
COc1ccc(CCNc2nc(Nc3ccc4ncccc4c3)ncc2C)cc1 | 33* | 20 | 0 | -1
Cc1ccc(NC(=O)C(=O)N/N=C/c2cccc(Cl)c2)cc1C | -6 | -15 | 0 | 2
Cc1nc(-c2coc3cc(O)cc(O)c3c2=O)cs1 | -34 | -13 | 0 | -5
CCOC(=O)/C(C#N)=N/Nc1ccccc1C#N | -8 | 52* | 0 | -1
CCOC(=O)c1ccc(NC(=O)c2ccc(CS(=O)c3ccc(Cl)cc3)o2)cc1 (stereo not given) | 32* | -1 | 0 | -1
